Compound activity from PubChem.
An excerpt weighted towards active compounds, which were near 2.1% of everything screened.
IDE cell activ: boosts human insulin-degrading enzyme activity in HEK cells; hit rate 0.073% among 340,000; P14735; activation, % at 5.96 µM; FAbeta-B cleavage, fluorescence polarization; 0% vehicle, 100% cell-free pure enzyme wells; AID 493087;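 active = activation above the mean of all tested compounds plus 3 SD, set per screening campaign, cut at about 17% in these data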
HDAC3 inhib: blocks human histone deacetylase 3; O15379; recombinant HDAC3, fluorogenic peptide/trypsin coupled, fluorescence; inhibition, % at 8.3 µM; hit rate 0.15% among 320,000; in the data active = inhibition above about 26%, passing the limit was not always enough
Target sequence (O15379 whole entry, looked up): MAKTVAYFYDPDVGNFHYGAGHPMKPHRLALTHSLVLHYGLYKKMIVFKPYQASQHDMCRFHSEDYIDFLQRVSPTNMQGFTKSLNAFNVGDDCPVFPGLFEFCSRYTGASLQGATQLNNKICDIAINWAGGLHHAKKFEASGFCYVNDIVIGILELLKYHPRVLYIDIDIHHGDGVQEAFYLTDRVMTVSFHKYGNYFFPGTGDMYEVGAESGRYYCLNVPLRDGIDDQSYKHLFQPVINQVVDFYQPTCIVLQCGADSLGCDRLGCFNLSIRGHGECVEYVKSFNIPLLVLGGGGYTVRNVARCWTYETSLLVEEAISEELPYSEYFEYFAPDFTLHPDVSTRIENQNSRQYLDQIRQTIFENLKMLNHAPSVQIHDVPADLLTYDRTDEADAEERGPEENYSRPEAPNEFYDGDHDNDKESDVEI
LANA-H2A inh: blocks KSHV LANA binding to histone H2A/H2B; Q9QR71; cell-free LANA-H2A/H2B peptide, fluorescence polarization; inhibition, % (no concentration beside the values); hit rate 0.6% among 320,000; AID 2629; in the data active = inhibition mostly above about 10%, no sharp cut-off; inactive = mostly below about 6.7%
IDE cell inh: cellular human IDE inhibition | P14735 | HEK cells, FAbetaB cleavage, fluorescence polarization | inhibition, % at 5.59 µM | hit rate 0.41% among 320,000 | AID 434962;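 active = percent inhibition above the average of all tested compounds plus 3 SD, set per screening campaign, cut at about 16% in these data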;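 also: IDE supplied by intact live HEK cells; FP after avidin binding of uncleaved biotin substrate so inhibition keeps polarization high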
SUMO Mot1 rescue: SUMOylation pathway inhibition by Mot1-301 growth rescue | S. cerevisiae Mot1-301 growth rescue, ATP luminescence, 38.5C; percent above DMSO median, 100 means doubled | growth rescue, % at 18.8 µM | hit rate 1% among 320,000 | AID 2716;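 active = every valid replicate shows activation above 250% relative to neutral control wells; inactive = the rest, any valid replicate at or below 250%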
Numbers stand for hits.

Screening O=S(c1ccccc1O)S(=O)c1ccccc1O (stereo not given) returned IDE cell activ inactive.
For COc1ccc(CCc2nnc(CCC(=O)NCC3CCCO3)o2)cc1 (stereo not given) the results were IDE cell activ inactive, HDAC3 inhib inactive, LANA-H2A inh inactive, IDE cell inh inactive and SUMO Mot1 rescue inactive.
`CSc1nsc(SCC(=O)Nc2ccc(C(N)=O)cc2)n1` gave IDE cell activ inactive, HDAC3 inhib inactive, LANA-H2A inh 31, IDE cell inh inactive and SUMO Mot1 rescue inactive.
`O=C(CN1Cc2ccccc2C1=O)Nc1ccc2c(c1)OCCO2` gave IDE cell activ inactive, HDAC3 inhib inactive, LANA-H2A inh inactive, IDE cell inh inactive and SUMO Mot1 rescue inactive.
COCc1nnc(NC(=O)CC(c2ccccc2)c2ccccc2)s1 was read as IDE cell activ inactive, HDAC3 inhib inactive, LANA-H2A inh inactive, IDE cell inh inactive and SUMO Mot1 rescue inactive.
O=C(NCC1CC1)c1onc(CSc2ccc(F)c(F)c2)c1C(=O)NCC1CC1 was read as IDE cell activ 64.8, HDAC3 inhib inactive, LANA-H2A inh inactive, IDE cell inh inactive and SUMO Mot1 rescue inactive.
For O=C(COc1ccccc1)Nc1nccs1 the results were IDE cell activ inactive, HDAC3 inhib inactive, LANA-H2A inh 28, IDE cell inh inactive and SUMO Mot1 rescue inactive.
`CCc1nc2ccccc2[nH]c1=O` gave IDE cell activ inactive, HDAC3 inhib inactive, LANA-H2A inh 27, IDE cell inh inactive and SUMO Mot1 rescue inactive.
For COC(CNC(=O)C(=O)NCC1OCCN1C(=O)c1ccc(Cl)cc1)OC (stereo not given) the results were IDE cell activ inactive, HDAC3 inhib inactive, LANA-H2A inh 11, IDE cell inh inactive and SUMO Mot1 rescue inactive.
Screening CN(C)C1(CNC(=O)C2CCC(=O)N(Cc3ccc(Cl)cc3)C2)CCCCC1 (stereo not given) returned IDE cell activ inactive, HDAC3 inhib inactive, LANA-H2A inh 11.2, IDE cell inh inactive and SUMO Mot1 rescue inactive.
Cc1cccc(Nc2nc(-c3ccc(O)cc3O)cs2)n1 was read as IDE cell activ inactive, HDAC3 inhib inactive, LANA-H2A inh inactive, IDE cell inh inactive and SUMO Mot1 rescue inactive.
O=C(/C=C/c1ccc(F)cc1)OCC(=O)c1ccc[nH]1 was read as IDE cell activ inactive, HDAC3 inhib inactive, LANA-H2A inh 86, IDE cell inh inactive and SUMO Mot1 rescue inactive.
For O=c1cnc2ccccc2n1Cc1ccc(Br)cc1 the results were IDE cell activ inactive, HDAC3 inhib inactive, LANA-H2A inh inactive, IDE cell inh inactive and SUMO Mot1 rescue inactive.
For COc1cccc(CC(=O)NNC(=O)CN(C)S(=O)(=O)c2ccc(C)cc2)c1 the results were IDE cell activ inactive, HDAC3 inhib inactive, LANA-H2A inh inactive, IDE cell inh inactive and SUMO Mot1 rescue inactive.
`CN(C)CCCN1c2ccccc2CCc2ccc(Cl)cc21` gave IDE cell activ inactive, HDAC3 inhib inactive, LANA-H2A inh 15.3, IDE cell inh inactive and SUMO Mot1 rescue inactive.
For CCCCc1c(O)nc(SCC(=O)c2ccccc2)[nH]c1=O the results were IDE cell activ inactive, HDAC3 inhib 45.6, LANA-H2A inh inactive, IDE cell inh inactive and SUMO Mot1 rescue inactive.
`CC(Cl)C(=O)NN=C(c1ccccc1)c1ccccc1` (stereo not given) gave IDE cell activ inactive, LANA-H2A inh inactive, IDE cell inh inactive and SUMO Mot1 rescue 468.
For CC(C)CN(C(=O)c1ccc(N2CCCC2=O)cc1)c1c(N)n(Cc2ccccc2)c(=O)[nH]c1=O the results were IDE cell activ inactive, HDAC3 inhib inactive, LANA-H2A inh 26.0, IDE cell inh inactive and SUMO Mot1 rescue inactive.
Screening CN(C)c1ccc(/C=C/c2nc3ccccc3s2)cc1 returned IDE cell activ inactive, HDAC3 inhib inactive, LANA-H2A inh inactive, IDE cell inh inactive and SUMO Mot1 rescue inactive.
